Laboratory results: PubChem BioAssay (NCATS)
Inconclusive results are not listed. Entries that show only a call come without a potency. Calls of active or inactive are those of the source. Unless noted, calls follow the shape of the dose curve; as a rule, active = well fitted curve in the direction sought with a large enough effect; inconclusive = small, poorly fitted or top-dose-only effect, or another doubt; inactive = no such curve, though single readings can be large; an effect the other way counts as inactive or inconclusive. Numbered stars: 1 amine (or outer) side, 2 acyl side, 3 side chain; on linkers, the order of the positions; unused ones are H or OH. Bridge positions count the residues as written; N and C are the ends. Square brackets hold non-standard residues; d marks the D form. Peptide text beside a SMILES is read from it. * marks the point of attachment. ξ: configuration not given here. ΔAla(Z-3-ureido) = NC(=O)N/C=C(\N)C(=O)O; X2 = NC1=NC(O)CC(C(N[*:1])C(=O)[*:2])N1; ξβ3hOrn = NCCCC(N)CC(=O)*; Dap = NC[CH](N)C(=O)O

Columns and labels:
[1] = molecular target: Cytochrome P450 3A4 (Homo sapiens) (UniProt P08684); assay: qHTS Assay for Inhibitors and Substrates of Cytochrome P450 3A4 (AID 884); also: nearly all actives have a fitted effect of over 50% in size; also: potency is read from the fitted curve at half-maximal effect
Cytochrome P450 3A4 (Homo sapiens), sequence (P08684 whole entry, looked up): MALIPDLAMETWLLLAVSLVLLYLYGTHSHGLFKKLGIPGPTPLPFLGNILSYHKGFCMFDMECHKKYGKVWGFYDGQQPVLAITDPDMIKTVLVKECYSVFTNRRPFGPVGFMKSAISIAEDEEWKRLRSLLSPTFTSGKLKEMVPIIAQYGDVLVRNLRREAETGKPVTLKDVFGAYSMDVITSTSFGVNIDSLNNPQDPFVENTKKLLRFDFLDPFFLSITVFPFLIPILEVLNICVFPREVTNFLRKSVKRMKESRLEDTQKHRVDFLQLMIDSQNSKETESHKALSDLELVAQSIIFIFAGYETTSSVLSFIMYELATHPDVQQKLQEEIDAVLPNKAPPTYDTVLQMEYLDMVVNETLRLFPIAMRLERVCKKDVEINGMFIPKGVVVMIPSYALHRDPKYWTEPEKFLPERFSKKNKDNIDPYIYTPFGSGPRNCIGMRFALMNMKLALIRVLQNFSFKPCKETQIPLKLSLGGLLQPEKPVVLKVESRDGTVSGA
Summary of the method: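 20 nM human CYP3A4 with 25 uM Luciferin-PPXE (at KM) in 200 mM KPO4, preincubated 10 min with compound; NADPH regeneration started a 60 min RT reaction. Luciferin detected by luminescence, normalized to 57 uM ketoconazole as full inhibition.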

[2] = molecular target: DNA dC->dU-editing enzyme APOBEC-3G (Homo sapiens) (UniProt Q9HC16); assay: qHTS for inhibitors of Vif-A3G interactions: Validation (AID 588379)
DNA dC->dU-editing enzyme APOBEC-3G (Homo sapiens), sequence (Q9HC16 whole entry, looked up): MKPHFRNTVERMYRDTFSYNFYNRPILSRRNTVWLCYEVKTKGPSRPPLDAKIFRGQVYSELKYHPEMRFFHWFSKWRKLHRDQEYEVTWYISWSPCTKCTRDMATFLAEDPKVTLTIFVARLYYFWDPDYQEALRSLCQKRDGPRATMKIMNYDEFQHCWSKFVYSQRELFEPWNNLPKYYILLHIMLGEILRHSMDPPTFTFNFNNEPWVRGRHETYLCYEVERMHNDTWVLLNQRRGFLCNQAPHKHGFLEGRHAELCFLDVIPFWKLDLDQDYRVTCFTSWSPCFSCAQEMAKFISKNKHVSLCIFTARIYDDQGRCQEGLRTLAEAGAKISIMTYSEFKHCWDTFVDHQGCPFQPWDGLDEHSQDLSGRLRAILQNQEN
Summary of the method: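 HeLa cells stably expressing Vif and A3G-eYFP, 700 cells/well, incubated overnight at 37 deg C, then exposed to compound overnight at 37 deg C. Inhibition of Vif-mediated degradation read as increased yellow fluorescence (Ex 488/Em 500-530) by laser-scanning cytometry.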

[3] = molecular target: Cytochrome P450 3A4 (Homo sapiens) (UniProt P08684); assay: qHTS Assay for Activators of Cytochrome P450 3A4 (AID 885); also: nearly all actives have a fitted effect of over 65% in size
Summary of the method: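 20nM CYP3A4 + 25uM Luciferin-PPXE (=KM), 200mM KPO4; cpd 10 min RT; NADPH regen, 60 min RT; stop w/ detection buffer, 20 min; luminescence. Normalized to 57 uM ketoconazole.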

[4] = S16 Schwann cell viability assay (CellTiter-Glo assay) (AID 624031); also: nearly all actives have a fitted effect of over 70% in size; also: potency is read from the fitted curve at half-maximal effect
Summary of the method: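 Following overnight culture in 10% FBS DMEM, parental S16 rat Schwann cells are dosed for 24 h at 37 °C. Viability is read as CellTiter-Glo luminescence and expressed as % activity relative to DMSO (0%) and no-cell wells.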

[5] = S16 Schwann cell PMP22 intronic element beta-lactamase assay (AID 624044; calls by dose curve; also: nearly all actives have a fitted effect of over 15% in size; also: potency is read from the fitted curve at half-maximal effect)
Summary of the method: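 Rat S16 Schwann cells with beta-Lac driven by a PMP22 intronic element, compound-treated 24 h at 37 °C. LiveBLAzer FRET B/G read: 460 nm normalized to potassium clavulanate vs DMSO; 535 nm FRET as viability; concentration-effect curves classified.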

CP215 = assay: qHTS profiling for inhibitors of Plasmodium falciparum proliferation (AID 504749); also: nearly all actives have a fitted effect of over 60% in size; also: potency is read from the fitted curve at half-maximal effect; details: P. falciparum in erythrocytes, SYBR Green DNA, 72 h; series mostly up to 28.7 µM
Summary of the method: (§1)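 P. falciparum-infected erythrocytes (0.3% parasitemia, 2.5% hematocrit final) were exposed to compounds for 72 h at 37 C in 5% CO2, then lysed with SYBR Green buffer overnight at room temperature; parasite DNA fluorescence was normalized to artemisinin and DMSO controls.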

CP256 = assay: as above; details: P. falciparum in erythrocytes, SYBR Green DNA, 72 h; series mostly up to 28.7 µM
Summary of the method: as §1

CP260 = assay: as above; details: P. falciparum in erythrocytes, SYBR Green DNA, 72 h; series mostly up to 28.7 µM
Summary of the method: as §1

DIV14 = assay: as above; details: P. falciparum in erythrocytes, SYBR Green DNA, 72 h; series mostly up to 28.7 µM
Summary of the method: as §1

DIV17 = assay: as above; details: P. falciparum in erythrocytes, SYBR Green DNA, 72 h; series mostly up to 28.7 µM
Summary of the method: as §1

ICS = assay: as above; details: P. falciparum in erythrocytes, SYBR Green DNA, 72 h; series mostly up to 28.7 µM
Summary of the method: as §1

W2 = assay: as above; details: P. falciparum in erythrocytes, SYBR Green DNA, 72 h; series mostly up to 28.7 µM
Summary of the method: as §1

[6] = Confirmation and Secondary Assay for Modulators of Hemoglobin Beta Chain Splicing at IVS2 654 locus (AID 910);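 also: per-well total GFP intensity by laser scanning cytometry after 2-day treatment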
Summary of the method: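 HeLa cells stably carrying EGFP interrupted by mutant beta-globin IVS2-654 intron (CMV-driven) were treated with compound for 2 days at 37C; corrected splicing was scored as total peak GFP intensity per well (488 nm excitation, 500-520 nm emission).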

[7] = Confirmation and Secondary Assay for Modulators of Hemoglobin Beta Chain Splicing at IVS2 705 locus (AID 930);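 also: HeLa cells stably expressing the EGFP-705 splicing reporter; GFP fluorescence per well restored by corrected splicing of the IVS2-705 intron in EGFP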
Summary of the method: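 HeLa IVS2-705 EGFP reporter cells, 500/well, compound 2 d at 37C; correct splicing yields fluorescent EGFP. Control: 500 nM antisense PNA. Read-out: total peak GFP intensity.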

SMILES: CC(=O)OC1CCC2(C)C(=CCC3C2CCC2(C)C3C[C@@H]3O[C@]32C(C)=O)C1 (some centres not stated)
- Potency [1]: inactive
- Potency [2]: inactive

SMILES: COc1ccc(/C=C/C(=O)c2cccs2)cc1OC
- Potency [1]: 2.51 µM (active)
- Potency [3]: inactive
- Potency [2]: inactive

SMILES: NC(=O)CCC1NC(=O)C(Cc2ccccc2)NC(=O)C(Cc2ccc(O)cc2)NC(=O)CCSSCC(C(=O)N2CCCC2C(=O)NC(CCCN=C(N)N)C(=O)NCC(N)=O)NC(=O)C(CC(N)=O)NC1=O (configuration not stated)
- Potency [4]: inactive
- Potency [5]: inactive
- Potency (CP215): inactive
- Potency (CP256): inactive
- Potency (CP260): inactive
- Potency (DIV14): inactive
- Potency (DIV17): inactive
- Potency (ICS): inactive
- Potency (W2): inactive

SMILES: COc1ccc2c(=O)c(-c3ccccc3)coc2c1
- Potency [3]: inactive
- Potency [2]: inactive

SMILES: O=C1CC(c2ccccc2O)Oc2ccc(O)cc21 (configuration not stated)
- Potency [3]: inactive
- Potency [2]: inactive

SMILES: CC(C)CC(NC(=O)C(COC(C)(C)C)NC(=O)C(Cc1ccc(O)cc1)NC(=O)C(CO)NC(=O)C(Cc1c[nH]c2ccccc12)NC(=O)C(Cc1cnc[nH]1)NC(=O)C1CCC(=O)N1)C(=O)NC(CCCN=C(N)N)C(=O)N1CCCC1C(=O)NNC(N)=O (configuration not stated)
- Potency [4]: inactive
- Potency (CP215): inactive
- Potency (CP256): inactive
- Potency (DIV14): inactive
- Potency (DIV17): inactive
- Potency (ICS): inactive
- Potency (W2): inactive

SMILES: CCC(C)C1NC(=O)C(Cc2ccc(O)cc2)NC(=O)C(N)CSSCC(C(=O)N2CCCC2C(=O)NC(CC(C)C)C(=O)NCC(N)=O)NC(=O)C(CC(N)=O)NC(=O)C(CCC(N)=O)NC1=O (configuration not stated)
- Potency (CP215): inactive
- Potency (CP256): inactive
- Potency (CP260): inactive
- Potency (DIV14): inactive
- Potency (DIV17): inactive
- Potency (ICS): inactive
- Potency (W2): inactive

SMILES: NCCCC(N)CC(=O)NC1CNC(=O)C(C2CC(O)N=C(N)N2)NC(=O)/C(=C/NC(N)=O)NC(=O)C(CO)NC(=O)C(CO)NC1=O (stereo not drawn) (ξβ3hOrn-[Dap]SS[ΔAla(Z-3-ureido)][X2]; lactam 1-C; configuration not given here)
- Potency [4]: inactive
- Potency [5]: inactive
- Potency (CP256): inactive
- Potency (CP260): inactive
- Potency (W2): inactive

SMILES: CC1(C)C(/C=C/C=C/C=C/C=C2\N(CCCCS(=O)(=O)O)c3ccc4ccccc4c3C2(C)C)=[N+](CCCCS(=O)(=O)[O-])c2ccc3ccccc3c21
- Potency [4]: inactive
- Potency [5]: inactive
- Potency (CP215): inactive
- Potency (CP256): inactive
- Potency (DIV14): inactive
- Potency (DIV17): inactive
- Potency (ICS): inactive

SMILES: C=CC1=C(C(=O)O)N2C(=O)[C@@H](NC(=O)C(N=O)c3csc(N)n3)[C@H]2SC1 (some centres not stated)
- Potency [4]: inactive
- Potency [5]: inactive
- Potency (CP215): inactive
- Potency (CP256): inactive
- Potency (CP260): inactive
- Potency (DIV14): inactive
- Potency (DIV17): inactive
- Potency (ICS): inactive

SMILES: COc1ccc(-c2oc3ccccc3c(=O)c2O)cc1
- Potency [3]: inactive
- Potency [2]: inactive

SMILES: O=C1/C(=C\c2cccs2)CCC/C1=C/c1cccs1
- Potency [4]: inactive
- Potency [5]: inactive
- Potency (CP215): inactive
- Potency (CP256): inactive
- Potency (CP260): inactive
- Potency (DIV14): inactive
- Potency (ICS): inactive

SMILES: O=C(OCC1OC(OC(=O)c2cc(O)c(O)c(OC(=O)c3cc(O)c(O)c(O)c3)c2)[C@@H](OC(=O)c2cc(O)c(O)c(OC(=O)c3cc(O)c(O)c(O)c3)c2)C(OC(=O)c2cc(O)c(O)c(OC(=O)c3cc(O)c(O)c(O)c3)c2)C1OC(=O)c1cc(O)c(O)c(OC(=O)c2cc(O)c(O)c(O)c2)c1)c1cc(O)c(O)c(OC(=O)c2cc(O)c(O)c(O)c2)c1 (some centres not stated)
- Potency [1]: 3.98 µM (active)
- Potency [3]: inactive
- outcome [6]: inactive
- Potency [4]: 20.3 µM (active)
- Potency [5]: 22.4 µM (active)
- Potency (CP215): 3.79 µM (active)
- Potency (CP256): 3.55 µM (active)
- Potency (CP260): 3.55 µM (active)
- Potency (DIV14): 3.79 µM (active)
- Potency (DIV17): 2.69 µM (active)
- Potency (ICS): 2.51 µM (active)
- Potency (W2): 1.51 µM (active)

SMILES: CC(=O)OCC1=C(C(=O)O)N2C(=O)C(NC(=O)Cc3ccccc3)C2SC1 (configuration not stated)
- Potency [4]: inactive
- Potency [5]: inactive
- Potency (CP215): inactive
- Potency (CP256): inactive
- Potency (CP260): inactive
- Potency (DIV14): inactive
- Potency (DIV17): inactive
- Potency (ICS): inactive
- Potency (W2): inactive

SMILES: COc1ccc(-c2nc3ccc(C4=C(C)CC(=O)NN4)cc3[nH]2)cc1
- Potency [5]: inactive
- Potency (CP260): inactive

SMILES: CC(C)C(NC(=O)C(CC(=O)O)NC(=O)C(CCCCN)NC(=O)C(N)CCCN=C(N)N)C(=O)NC(Cc1ccc(O)cc1)C(=O)O (configuration not stated) (H-RKDVY-OH; configuration not given here)
- Potency [4]: inactive
- Potency [5]: inactive
- Potency (CP215): inactive
- Potency (CP256): inactive
- Potency (DIV14): inactive
- Potency (DIV17): inactive
- Potency (ICS): inactive
- Potency (W2): inactive

SMILES: CCC(Oc1ccccc1)C(=O)NC1C(=O)N2C1SC(C)(C)C2C(=O)O (configuration not stated)
- Potency [4]: inactive
- Potency [5]: inactive
- Potency (CP215): inactive
- Potency (CP256): inactive
- Potency (CP260): inactive
- Potency (DIV17): inactive
- Potency (ICS): inactive
- Potency (W2): inactive

SMILES: CC(=O)OCC(=O)[C@@]1(O)CCC2C3CCC4=CC(=O)CC[C@]4(C)C3=CC[C@@]21C (some centres not stated)
- Potency [4]: inactive
- Potency (CP215): inactive
- Potency (CP256): inactive
- Potency (CP260): inactive
- Potency (DIV14): inactive
- Potency (DIV17): inactive
- Potency (ICS): inactive
- Potency (W2): inactive

SMILES: COc1cc(OC)c2c(c1)OC(c1ccccc1)CC2=O (configuration not stated)
- Potency [1]: 12.6 µM (active)
- Potency [3]: inactive
- Potency [2]: inactive

SMILES: CC(C)C[C@H](NC(=O)[C@@H](Cc1c[nH]c2ccccc12)NC(=O)[C@@H](Cc1ccc(O)cc1)NC(=O)[C@@H](CO)NC(=O)[C@@H](Cc1c[nH]c2ccccc12)NC(=O)C(Cc1cnc[nH]1)NC(=O)C1CCC(=O)N1)C(=O)N[C@@H](CCCN=C(N)N)C(=O)N1CCC[C@@H]1C(=O)NCC(N)=O (some centres not stated)
- Potency [4]: inactive
- Potency [5]: inactive
- Potency (CP215): inactive
- Potency (CP256): inactive
- Potency (CP260): inactive
- Potency (DIV14): inactive
- Potency (DIV17): inactive
- Potency (ICS): inactive
- Potency (W2): inactive

SMILES: CCOc1ccc(/C=C/C(=O)c2cccs2)cc1
- Potency [1]: inactive
- Potency [2]: inactive

SMILES: COc1ccc2c(c1OC)C(Cc1ccccc1)N1CCc3cc4c(cc3C1=C2)OCO4 (configuration not stated)
- Potency [1]: 0.199 µM (active)
- Potency [3]: inactive
- Potency [2]: inactive

SMILES: COC(=O)CCC(C)C1CCC2C3C(C[C@H](O)C12C)C1(C)CC[C@@H](O)CC1C[C@H]3O (some centres not stated)
- Potency [2]: inactive

SMILES: Cc1onc(-c2c(Cl)cccc2Cl)c1C(=O)NC1C(=O)N2C1SC(C)(C)C2C(=O)O (configuration not stated)
- Potency [1]: inactive
- outcome [6]: inactive
- outcome [7]: inactive

SMILES: O=c1c(-c2ccc(O)cc2)coc2c(C3OC(CO)C(O)C(O)C3O)c(O)ccc12 (configuration not stated)
- Potency [1]: inactive
- outcome [6]: inactive
- outcome [7]: inactive
